# ChEMBL document CHEMBL3988442, “University of Dundee, Small-Polar-MMV Screening Library” (2021)
# The campaign covered roughly 69,000 compounds. About 420 (0.61%) showed an effect of 50% or more. The sample as a whole holds a higher share of strong results than the screen did.
# Molecular target: T1, Histidine--tRNA ligase (Leishmania infantum) (UniProt A4I591)
# T1 sequence (whole entry): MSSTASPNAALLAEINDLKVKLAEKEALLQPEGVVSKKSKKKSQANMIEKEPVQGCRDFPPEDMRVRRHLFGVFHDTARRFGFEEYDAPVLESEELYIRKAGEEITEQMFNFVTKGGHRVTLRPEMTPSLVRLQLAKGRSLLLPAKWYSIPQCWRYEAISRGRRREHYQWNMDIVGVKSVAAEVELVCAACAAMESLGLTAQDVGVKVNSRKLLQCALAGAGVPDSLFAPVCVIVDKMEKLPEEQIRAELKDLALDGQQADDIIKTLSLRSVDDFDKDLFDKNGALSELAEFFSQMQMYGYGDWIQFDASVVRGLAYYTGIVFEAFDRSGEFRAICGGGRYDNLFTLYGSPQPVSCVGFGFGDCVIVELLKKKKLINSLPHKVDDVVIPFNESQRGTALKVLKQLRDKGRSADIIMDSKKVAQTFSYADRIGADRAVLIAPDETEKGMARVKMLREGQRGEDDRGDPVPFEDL
# Test: Leishmania infantum Histidine tRNA synthetase (LdHisRS)
# Format: functional
# Set-up: scale not given: in the data most compounds retested in dose-response had high values
# Settings: 30 µM
row,Compound,Percent Effect
1,O=C(N[C@@H]1CN(Cc2ccc3c(c2)OCO3)[C@@H]2CCCO[C@@H]21)C1CC1,7.55%
2,Cc1cnc(N2CCN(C)CC2)nc1-c1ccnn1C,7.84%
3,CN(C(=O)c1ccccn1)c1nnc(C2CCOC2)s1 (stereo not drawn),5.59%
4,Cc1nc(C(=O)N2CCN(S(C)(=O)=O)[C@@H]3CS(=O)(=O)C[C@@H]32)cs1,18.7%
5,Cn1cc(C(=O)N2CCCC2c2ccc3c(c2)OCCO3)ccc1=O (stereo not drawn),27.3%
6,CS(=O)(=O)CCOCCNc1cncc(Br)c1,53.2%
7,COc1cccc(-c2ccc(CNC(=O)c3ccc(=O)n(C)c3)cc2)c1,14.6%
8,Cc1nn(C)c(=O)c2nn(-c3ccc(Cl)cc3)c(C)c12,5.5%
9,O[C@]1(c2ccccn2)CC[C@@H]2CN(Cc3cccc4ncccc34)C[C@@H]21,27.8%
10,O=C(c1ccco1)N1CCO[C@@H]2CN(CC3CC3)CC[C@@H]2C1,26%
11,CNc1nc2c(s1)C(c1ccccc1Cl)CC(=O)N2 (stereo not drawn),57.5%
12,Clc1ccc(C2(CNC3=NCCN3)CCCCC2)cc1,50%
13,CC(=O)N1CCCC1c1cccc(Cc2ccccc2F)n1 (stereo not drawn),0%
14,Cc1nc(-c2cc(Cl)c3c(c2)CC(CN)O3)c[nH]1 (stereo not drawn),40.5%
15,Cc1ccoc1C(=O)N1CC[C@@H]2O[C@@H](C)C[C@H]2C1,12.3%
16,CNC(=O)CN1CC[C@H]2CN(C(=O)c3cccn3C)C[C@H]2C1,2.78%
17,CCOc1ccc(CN2CCN(CCOC)[C@@H]3CS(=O)(=O)C[C@@H]32)cc1,25%
18,c1ccc(Cn2cc(CNCC3CCCN3c3cccnn3)cn2)cc1 (stereo not drawn),53%
19,CC(C)c1n[nH]c(C(=O)Nc2ccccn2)c1Br,0%
20,Cc1ccc(-n2cc(S(=O)(=O)Nc3cccc(C(=O)O)c3C)cn2)cc1,13%
21,CCc1cnc(N2C[C@H](OCc3csc(C)n3)[C@H]3COC[C@H]32)nc1,20.7%
22,O=C(NC1CC1)[C@@H]1C[C@@H]2CCN(Cc3ccccc3)C[C@H]2O1,23%
23,c1ccc(Cn2ccnc2CNCC2CCCN2c2cccnn2)cc1 (stereo not drawn),5.36%
24,CC(C)n1nc2c(cc1=O)CN(Cc1nc(-c3ccco3)no1)CC2,2.67%
25,Cc1cc2nc(SCC(=O)N3CCCCC3)n(C)c(=O)c2[nH]1,10.5%
26,COc1ccccc1S(=O)(=O)Nc1cnc(O)cc1C,20.5%
27,CN(C)CCO[C@H]1CN(Cc2ccc3c(c2)OCO3)[C@@H]2COC[C@H]12,17.1%

row,Compound,Percent Effect
1,Cc1nc(-c2ccoc2)n(CC(=O)N(C)CC(C)C)c1C,15.8%
2,O=C(Nc1ccccc1Cl)N1CCN(CC2CC2)[C@@H]2CS(=O)(=O)C[C@@H]21,8.2%
3,Cc1cccc(CN2C[C@@H]3CN(C(=O)NC(C)C)C[C@@H]3C2=O)c1,12.3%
4,CS(=O)(=O)NC1CCN(C(=O)c2ccc(F)cc2)CC1,28.1%
5,Cn1cccc1C(=O)N1CC[C@H]2[C@H]1CCN2CC1CCOCC1,24.6%
6,COc1cnc(N2CCN(C)CC2)nc1-c1ccnn1C,13.7%
7,CC(C)NC(=O)N1CC[C@H]2[C@H]1CCN2c1ncccn1,15.4%
8,CCN1C(=O)CC[C@@H]2N(C(=O)CCn3nccc3C)CCCC[C@@]21C,15.7%
9,Cc1ccc(C)c(CC(=O)Nc2cccc(C(=O)N(C)C)n2)c1,17.1%
10,COc1ccc(CN2C[C@@H]3COC[C@@H](N4CCN(C)CC4)[C@@H]3C2)cc1,17%
11,COc1cc2c(nn1)CCN(Cc1noc(-c3ccccc3)n1)C2,24%
12,CNc1nc(C)c(-c2nc(-c3c(C)ncc4c3CCNC4)no2)s1,7.79%
13,CC(C)NC(=O)[C@@H]1CCO[C@@H]2CCN(c3ncccn3)C[C@@H]21,11.1%
14,O=C(CC1CCCCC1)N1C[C@H]2CC[C@@H]1CN(Cc1cccnc1)C2,9.68%
15,CS(=O)(=O)N1C[C@H]2CCCN(Cc3cccs3)[C@H]2C1,5.26%
16,O=C(c1cncc(N2CCCC3(CCNCC3)CC2)n1)N1CCCCC1,31.7%
17,NCC1Cc2cccc(-c3nccc(N4CCC(O)CC4)n3)c2O1 (stereo not drawn),34.3%
18,O=C(c1cc(-c2ccco2)cs1)N1CCCC1,55%
19,Cn1cc(NC(=O)N2CCC(NS(C)(=O)=O)CC2)ccc1=O,91.5%
20,Cc1ccn(C)c(=O)c1NC(=O)N(C)Cc1cccc(OC(C)C)c1,77.5%
21,CC(=O)N1[C@H](Cn2cncn2)C[C@@H]2CN(CC3CC3)CC[C@@H]21,11.1%
22,CN1CCCC(Cc2ccnc3ccncc23)CC1 (stereo not drawn),0%
23,O=C1NCCN1C1CCCN(Cc2coc(-c3cccs3)n2)C1 (stereo not drawn),13.4%
24,CCCN1C[C@H]2CC[C@@H]1CN(Cc1ccc(Cn3cccn3)cc1)C2,17.5%
25,Cc1cc(N2CCOCC2)ccc1NC(C)c1nc(C(C)(C)C)no1 (stereo not drawn),28.3%
26,Cc1noc(C)c1CNc1cccc(C(=O)N(C)c2ccccc2)c1,-0.855%
